# Measurements as given in PubChem BioAssay AID1654 (Sanford-Burnham Center for Chemical Genomics, 2009).
# The whole screen tested about 290,000 compounds, of which about 1,500 (0.52%) were called active. Cut-off read from the data, not from the text of the source: active = inhibition above about 50%; inactive = the rest. The entries come from a sample that favours actives as a whole.
# Target: Dual specificity protein phosphatase 3 (Homo sapiens) (UniProt P51452)
# Assay: VHR1 phosphatase inhibitors, primary screen, biochemical, absorbance, uHTS (AID 1654)
# [1] = recombinant VHR phosphatase, pNPP absorbance, at 13.3 µM, stronger effect = higher value
# Dual specificity protein phosphatase 3 (Homo sapiens), sequence (P51452 whole entry, looked up): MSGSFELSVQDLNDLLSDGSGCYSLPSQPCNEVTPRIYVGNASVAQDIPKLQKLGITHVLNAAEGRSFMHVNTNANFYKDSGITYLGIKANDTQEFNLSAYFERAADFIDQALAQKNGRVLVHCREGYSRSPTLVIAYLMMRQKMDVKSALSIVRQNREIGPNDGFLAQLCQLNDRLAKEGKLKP
smiles,measurement,setting,value
CCOc1ccc(N(CC(=O)NCc2ccc(OC)cc2)S(=O)(=O)c2c(C)noc2C)cc1,inhibition,[1],30.2% (inactive)
CCOC(=O)c1cc(S(=O)(=O)NCCc2ccc(OC)c(OC)c2)cn1C,inhibition,[1],55.6% (active)
Cc1cc(C)cc(NC(=O)C2CCCN2S(=O)(=O)c2cccc3cccnc23)c1 (stereo unspecified),inhibition,[1],-42.1% (inactive)
Cc1ccc(CSc2nnc(-c3cnccn3)n2C)cc1,inhibition,[1],21.3% (inactive)
CN(CC(=O)Nc1ccc(F)cc1)C(=O)c1ccc(-c2ccc(Cl)cc2)o1,inhibition,[1],16.7% (inactive)
CCc1ccc2nc3sc(C(=O)Nc4nnc(CC)s4)c(N)c3cc2c1,inhibition,[1],52.7% (active)
CCC(C)c1ccccc1NC(=O)CN(C)CC(=O)Nc1ccccc1SC (stereo unspecified),inhibition,[1],-2.9% (inactive)
CCOc1ccccc1CN1CCN(C2CCC2)CC1CCO (stereo unspecified),inhibition,[1],6.5% (inactive)
O=C(c1nnc(-c2ccc(Cl)cc2)o1)C1CCCC1,inhibition,[1],51.3% (active)
CCOc1ccc(-c2noc(CCC(=O)NC3CCCC3)n2)cc1OC,inhibition,[1],27.7% (inactive)
Cc1ccc(NC(=O)C2CCCN2S(=O)(=O)c2cccc3cccnc23)c(C)c1 (stereo unspecified),inhibition,[1],-0.7% (inactive)
CC(=O)N[C@@H](C)C(=O)N1CCC(n2nccc2NC(=O)CCCc2ccccc2)CC1,inhibition,[1],10.4% (inactive)
CC(=O)N1CCc2cc(S(=O)(=O)NC3CCCCC3)ccc21,inhibition,[1],-7.7% (inactive)
CCOc1ccc(CCNC(=O)CCc2nnc3ccc(N4CCCC4)nn23)cc1OCC,inhibition,[1],21.2% (inactive)
CC(Sc1nnc(-c2ccccc2F)n1C1CC1)C(N)=O (stereo unspecified),inhibition,[1],11.3% (inactive)
O=S(=O)(c1ccc2c(c1)OCCO2)N1CCc2ccccc21,inhibition,[1],13.6% (inactive)
COc1cccc2cc(C(=O)NCc3ccc(C)cc3)c(=N)oc12,inhibition,[1],53.5% (active)
Cc1nc(C)c(-c2nnc(-c3cccc(S(=O)(=O)N(C)C)c3)o2)cc1C(=O)NN,inhibition,[1],1% (inactive)
COc1ccccc1OCCOc1ccc(/C=C2\C(=N)N3N=C(C)SC3=NC2=O)cc1,inhibition,[1],59.3% (active)
COc1ccc(-c2cc(C(=O)n3cnc4ccccc43)c3ccccc3n2)cc1,inhibition,[1],51.6% (active)
OC(CNCc1ccc2c(c1)OCO2)COc1ccccc1 (stereo unspecified),inhibition,[1],0.8% (inactive)
COCCN(C(=S)Nc1cccc(Cl)c1C)C(C)c1ccco1 (stereo unspecified),inhibition,[1],19.1% (inactive)
O=C1/C(=C/c2ccc(F)cc2)SC(=S)N1CCCC(=O)N1CCCCC1CCO (stereo unspecified),inhibition,[1],42.6% (inactive)
CC(=O)Nc1ccc(S(=O)(=O)N2CCC(C(=O)NC3CC3)CC2)cc1,inhibition,[1],14.9% (inactive)
CCC(C(=O)NC1CCCC1)N(C(=O)Cn1nnc(-c2ccc(C)o2)n1)c1ccc(OC)c(OC)c1 (stereo unspecified),inhibition,[1],13% (inactive)
Nc1nc(SCC(=O)Nc2ccc(Cl)cc2C(F)(F)F)n[nH]1,inhibition,[1],2.5% (inactive)
CCN(C(=O)CSc1nnc(-c2ccncc2)o1)c1ccccc1,inhibition,[1],11% (inactive)
COCC(=O)Nc1c(C(=O)N2CCCC2)oc2ccccc12,inhibition,[1],1% (inactive)
COc1cccc(OC)c1C(=O)Nc1c(C(=O)N2CCN(c3ccccn3)CC2)oc2ccccc12,inhibition,[1],52.1% (active)
Cc1cc(C(=O)N2CCN(c3ccccn3)CC2)c(C)o1,inhibition,[1],-2.1% (inactive)
CCOc1ccc(CN2CCN(Cc3ccc4cc(F)ccc4n3)CC2CCO)cc1 (stereo unspecified),inhibition,[1],6.4% (inactive)
Cc1cccc(C(=O)OCC(=O)Nc2ccc(F)cc2)c1,inhibition,[1],8% (inactive)
Cc1cc(C)nc(-n2ncc3c2CC(c2ccc(C(C)C)cc2)CC3=O)n1 (stereo unspecified),inhibition,[1],1.9% (inactive)
NC(=S)Nc1c(Cl)cccc1Cl,inhibition,[1],24.6% (inactive)
CSCCNC(=O)c1ccc2nc(Cc3ccccc3F)oc2c1,inhibition,"recombinant VHR phosphatase, pNPP absorbance; at 13.3 µM; stronger effect = higher value",63.9% (inactive)
same,inhibition,"recombinant VHR phosphatase, pNPP absorbance; measured here: average of confirmation repeats; at 13.3 µM; stronger effect = higher value",2.8%
Cc1ccc(NC2CCCN(C(=O)CCc3cn[nH]c3)C2)cc1C (stereo unspecified),inhibition,[1],-2.7% (inactive)
CCOc1cc(/C=N/O)ccc1OCc1ccccc1F,inhibition,[1],-4.1% (inactive)
CCOc1cc(/C=N/NC(=O)OC)ccc1OCCSc1ccc(Cl)cc1,inhibition,[1],-3.8% (inactive)
CC(=O)c1nn(-c2cccc(C(F)(F)F)c2)c(=O)[nH]c1=O,inhibition,[1],-9.5% (inactive)
CN(CCO)c1ccc(/C=N/Nc2nncc3ccccc23)cc1,inhibition,[1],18.2% (inactive)
O=C(Nc1ccc(OCC(=O)N2CCOCC2)cc1)c1cc(F)c(F)cc1Cl,inhibition,[1],25.5% (inactive)
O=C1COc2ccc(S(=O)(=O)Nc3ccc(OC(F)(F)F)cc3)cc2N1,inhibition,[1],-1.9% (inactive)
COc1ccccc1NC(=O)CSc1nc2sc3c(c2c(=O)n1-c1ccccc1)CCN(C)C3,inhibition,[1],9.1% (inactive)
Cc1ccc(-c2nc(SCC(=O)Nc3ccccc3OC(F)F)c3c(C)c(C(=O)O)sc3n2)cc1,inhibition,[1],113% (active)
Cc1ccc(C)c(SCc2nc3sc(C(=O)O)c(C)c3c(=O)[nH]2)c1,inhibition,[1],7.2% (inactive)
